Assay results taken from PubChem BioAssay AID652016 (National Center for Advancing Translational Sciences (NCATS), 2013).
Inconclusive results are not listed. Values without a mark were called inactive. Active and inactive are the calls of the source. Calls come from the whole dose curve; as a rule, active = well fitted inhibition curve with a large enough effect; inconclusive = small, poorly fitted or top-dose-only effect; inactive = flat fitted curve, though single readings scatter.
% is set by controls: 0 for no effect and ±100 for the full control effect; potency is the fitted concentration of half-maximal effect.

Each compound was assayed against Luciferin 4-monooxygenase (Photinus pyralis) (UniProt P08659) (assay: qHTS Assay for Inhibitors of Firefly Luciferase from the GSK Published Protein Kinase Inhibitor Set). Conditions: purified firefly luciferase, luminescence inhibition; series mostly up to 57.5 µM; activity change, negative = inhibition: at the top concentration.
Chain of Luciferin 4-monooxygenase (Photinus pyralis) (P08659 whole entry, looked up): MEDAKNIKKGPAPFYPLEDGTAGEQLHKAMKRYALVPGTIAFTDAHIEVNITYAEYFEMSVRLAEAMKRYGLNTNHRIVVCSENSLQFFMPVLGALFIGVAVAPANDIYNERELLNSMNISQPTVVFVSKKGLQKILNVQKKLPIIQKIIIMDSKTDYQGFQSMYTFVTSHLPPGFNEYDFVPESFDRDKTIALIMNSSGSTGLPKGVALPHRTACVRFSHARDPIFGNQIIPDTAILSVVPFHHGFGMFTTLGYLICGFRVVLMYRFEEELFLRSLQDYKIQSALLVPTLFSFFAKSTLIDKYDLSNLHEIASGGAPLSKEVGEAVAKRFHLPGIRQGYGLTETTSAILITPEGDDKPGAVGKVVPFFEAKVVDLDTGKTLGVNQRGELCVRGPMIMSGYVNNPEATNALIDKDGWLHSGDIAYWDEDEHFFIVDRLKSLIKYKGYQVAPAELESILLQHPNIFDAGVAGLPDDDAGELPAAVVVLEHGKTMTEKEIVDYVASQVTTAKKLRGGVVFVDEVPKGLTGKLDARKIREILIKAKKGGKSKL
How it was run: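 Purified P. pyralis luciferase, 10nM, with 10uM D-luciferin and 10uM ATP in 50mM Tris acetate pH 7.5, 10mM Mg acetate, 0.01% Tween-20, 0.05% BSA. Titration ~60uM to 300pM; luminescence read after about 5 min.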
For `O=C1NC(=O)C(c2cccc(Cl)c2)=C1Nc1ccc(Cl)c(C(=O)O)c1`, the “activity change, negative = inhibition” value was 9.38%. With `CCn1c(-c2nonc2N)nc2cncc(C(=O)NCCNC)c21` the “activity change, negative = inhibition” value was 9.59%. In the case of `COc1ccc(-c2nn3ncccc3c2-c2ccnc(Nc3ccc(Cl)c(C(F)(F)F)c3)n2)cc1`, the “activity change, negative = inhibition” value is reported as 9.12%. `COc1cc2ncn(-c3cc(OCCc4ccccc4)c(C(N)=O)s3)c2cc1OC` was tested, and the “activity change, negative = inhibition” value was 0.383%. For `COc1ccc2ncn(-c3cc(OC(C)c4ccccc4Cl)c(C(N)=O)s3)c2c1` (stereo not drawn), the “activity change, negative = inhibition” value was 2.04%. In the case of `Cc1nc(-c2ccccc2)n2nc(NCCCN3CCOCC3)ncc12`, the “activity change, negative = inhibition” value is reported as -1.42%. With `COc1cccc(Nc2nccc(-c3cnn4ncccc34)n2)c1` the “activity change, negative = inhibition” value was 4.6%. With `c1cc(-c2cnn3nc(N4CCOCC4)ccc23)nc(NC2CC2)n1` the Potency was 4.61 µM (active). For `NCc1ccc(-n2c(-c3nonc3N)nc3cnccc32)cc1`, the “activity change, negative = inhibition” value was 12.6%. With `COc1ccc(-c2cc3c(N)ncnc3o2)cc1` the Potency was 6.51 µM (active). With `Cc1ccc(Nc2ccnc(Nc3cccc(C(N)=O)c3)n2)cc1O` the Potency was 1.46 µM (active). `COc1cc2c(cc1Nc1nc(Nc3ccsc3C(N)=O)c3cc[nH]c3n1)N(C(=O)CN(C)C)CCC2(C)C` was tested, and the “activity change, negative = inhibition” value was 9.8%. `CCn1c(-c2nonc2N)nc2c(N3CCCC3)nccc21` was tested, and the “activity change, negative = inhibition” value was 11.3%. For `COc1cc(C)c(NC(=O)CN(C)C)cc1Nc1nc(Nc2cccc(F)c2C(N)=O)c2cc[nH]c2n1`, the “activity change, negative = inhibition” value was 2.64%. For `CN(C)CCOc1ccc(-c2nc(-c3ccc4c(c3)CCC4=NO)c(-c3ccncc3)[nH]2)cc1`, the Potency was 14.6 µM (active). `CS(=O)(=O)CCNCc1ccc(-c2ccc3ncnc(Nc4ccc(OCc5ccccc5)c(C(F)(F)F)c4)c3c2)o1` was tested, and the “activity change, negative = inhibition” value was -16.6%. For `CC(=Nc1ccc(S(N)(=O)=O)cc1)c1c(O)[nH]c2ccccc12`, the Potency was 3.66 µM (active). With `CCn1cc(-c2ccnc3[nH]ccc23)c(-c2cccc(NC(=O)Nc3ccc(OCc4ccccc4)cc3)c2)n1` the “activity change, negative = inhibition” value was 17.6%. With `NC(=O)c1sc(-n2cnc3ccc(C(F)(F)F)cc32)cc1OCc1ccccc1Br` the “activity change, negative = inhibition” value was -6.69%. In the case of `ON=C1CCc2cc(-c3nc(C4CCNCC4)[nH]c3-c3ccncc3)ccc21`, the “activity change, negative = inhibition” value is reported as -26%. In the case of `COc1cc2ncn(-c3cc(OCc4ccccc4C(F)(F)F)c(C(C)=O)s3)c2cc1OC`, the “activity change, negative = inhibition” value is reported as 11%. For `CS(=O)(=O)Nc1ccc(-c2cc(-c3ccccc3)cc(C(N)=O)c2N)cc1`, the “activity change, negative = inhibition” value was 24.7%. `Nc1nccc(-c2c(-c3ccc(F)cc3)ncn2C2CCNCC2)n1` was tested, and the “activity change, negative = inhibition” value was 13.5%. In the case of `CC(Oc1cc(-n2cnc3ccc(OCC4CCN(C)CC4)cc32)sc1C(N)=O)c1ccccc1C(F)(F)F` (stereo not drawn), the “activity change, negative = inhibition” value is reported as 3.41%. `CC(C)=Cc1cccc2[nH]c(O)c(N=Nc3ccc(S(N)(=O)=O)cc3)c12` was tested, and the “activity change, negative = inhibition” value was 3.89%. `COC(=O)Nc1nc2ccc(Oc3ccc(NC(=O)Nc4cccc(C(=O)O)c4)cc3)cc2[nH]1` was tested, and the Potency was 0.116 µM (active). `C#Cc1cccc(Nc2ncnc3ccc(OCCCCNCCS(C)(=O)=O)cc23)c1` was tested, and the “activity change, negative = inhibition” value was 7.77%. In the case of `Clc1ccc(-c2nn3ncccc3c2-c2ccnc(Nc3ccccc3)n2)cc1`, the “activity change, negative = inhibition” value is reported as 8.58%. `CNC(=O)c1cc(-c2ccc(F)cc2)cc(-c2ccc(S(=O)(=O)N3CCCC3)cc2)c1N` was tested, and the “activity change, negative = inhibition” value was 9.72%. `CN1CCC(C(=O)Nc2n[nH]c3nnc(-c4ccccc4)cc23)CC1` was tested, and the “activity change, negative = inhibition” value was 4.91%. `COc1ccc(-c2coc3ncnc(N)c23)cc1` was tested, and the “activity change, negative = inhibition” value was 0.905%. With `CCn1c(-c2nonc2N)nc2c(C#CC(C)(C)O)nc(OCC(N)c3ccccc3)cc21` (stereo not drawn) the Potency was “inactive”. `COc1cc2ncn(-c3cc(OCc4ccccc4Cl)c(C(N)=O)s3)c2cc1OC` was tested, and the “activity change, negative = inhibition” value was 8.26%.
